Results filed as inconclusive are left out. A number with no mark means an inactive call. Active and inactive are the calls of the source. The call rests on the fitted dose curve; in most records, active means well fitted curve in the direction sought with a large enough effect; inconclusive means small, poorly fitted or top-dose-only effect, or another doubt; inactive means no such curve, though single readings can be large; an effect the other way counts as inactive or inconclusive.

Test [1] is described as follows: qHTS of pediatric cancer cell lines to identify multiple opportunities for drug repurposing: Primary screen for A673 cells (AID 1347092). Further: nearly all actives have a fitted effect of over 45% in size. Further: potency means the concentration at half of the fitted maximal effect. On activity change, negative = cytotoxic: on the % scale 0 is the no-effect control and ±100 the full control effect. Put shortly: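 A673 cells (500-1,000 cells/well in growth media) were pre-incubated 5 h at 37 degrees C, then exposed to compounds for 48 h. Viability was read as CellTiter-Glo luminescence; concentration-response curves came directly from the primary screen.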
(qHTS replaces the single test concentration by a dilution series.)

Test [2] is described as follows: qHTS of pediatric cancer cell lines to identify multiple opportunities for drug repurposing: Primary screen for SK-N-MC cells (AID 1347093). Further: potency means the concentration at half of the fitted maximal effect.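 On activity change, negative = cytotoxic: series mostly up to about 46 µM; plate controls were DMSO neutral control for no effect and bortezomib for full effect.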 Put shortly:
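Metabolically active cells were quantified by ATP-dependent luminescence (CellTiter-Glo, 15 min at room temperature) following 48 h treatment. Cells had been plated at 500-1,000 per well and settled for 5 h beforehand.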

Test [3] is described as follows: qHTS of pediatric cancer cell lines to identify multiple opportunities for drug repurposing: Primary screen for BT-37 cells (AID 1347094).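 Further: series mostly up to about 57 µM; plate controls were DMSO for no effect and bortezomib for full effect.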 In a few lines:
(§1)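 Cells plated at 500-1,000/well in growth medium, compounds added after 5 h. MIPE tested at 11 points (from 0.78 nM), NPC at 8 points (from 0.59 nM). CellTiter-Glo luminescence after 48 h; concentration-response curves from primary screen.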

Test [4] in a line: qHTS of pediatric cancer cell lines to identify multiple opportunities for drug repurposing: Primary screen for NB-EBc1 cells (AID 1347095).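 Further: plate controls were DMSO neutral control for no effect and bortezomib for full effect.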 In a few lines:
as §1

Test [5] is described as follows: qHTS of pediatric cancer cell lines to identify multiple opportunities for drug repurposing: Primary screen for U-2 OS cells (AID 1347096).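 Further: plate controls were DMSO wells for no effect and bortezomib positive control wells for full effect; nearly all actives have a fitted effect of over 50% in size.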 Put shortly:
(§2)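 Cells (500-1,000/well) rested 5 h, then received compounds for 48 h; metabolically active cells were measured by CellTiter-Glo luminescence. Final concentrations spanned up to 46 µM (MIPE, 11-point) or 0.59 nM-46 µM (NPC, 8-point) in primary screens, 11-point in follow-ups.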

A short description of test [6]: qHTS of pediatric cancer cell lines to identify multiple opportunities for drug repurposing: Primary screen for SK-N-SH cells (AID 1347098). Further: nearly all actives have a fitted effect of over 65% in size. Further: potency means the concentration at half of the fitted maximal effect.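 On activity change, negative = cytotoxic: DMSO served as neutral control and bortezomib at 2.3 µM as positive control; on the % scale 0 is the no-effect control and ±100 the full control effect.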 In a few lines: as §2
A short description of test [7]: qHTS of pediatric cancer cell lines to identify multiple opportunities for drug repurposing: Primary screen for NB1643 cells (AID 1347099).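 Further: plate controls were DMSO neutral control for no effect and bortezomib positive control for full effect; nearly all actives have a fitted effect of over 50% in size.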 Put shortly: as §1
Test [8] is described as follows: qHTS of pediatric cancer cell lines to identify multiple opportunities for drug repurposing: Primary screen for LAN-5 cells (AID 1347100).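 Further: plate controls were DMSO neutral control for no effect and bortezomib positive control for full effect.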 Put shortly: as §2
Test [9] is described as follows: qHTS of pediatric cancer cell lines to identify multiple opportunities for drug repurposing: Primary screen for BT-12 cells (AID 1347101).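 Further: plate controls were DMSO for no effect and bortezomib positive control for full effect; nearly all actives have a fitted effect of over 25% in size.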 Put shortly: as §2
A short description of test [10]: qHTS of pediatric cancer cell lines to identify multiple opportunities for drug repurposing: Primary screen for Saos-2 cells (AID 1347097). Further: on the % scale 0 is the no-effect control and ±100 the full control effect; nearly all actives have a fitted effect of over 40% in size. In a few lines:
as §1

For `NC(N)=NCCC[C@H](N)C(=O)O`, the activity change, negative = cytotoxic in test [1] is 0.848% [at 4.84 µM]; in test [2], -27.1% [at 4.84 µM]; in [3], 4.21% [at 6.03 µM]; in test [4], 12% [at 4.84 µM]; in [5], 2.69% [at 4.84 µM]; in test [6], -0.158% [at 6 µM]. Also, the values for the activity change, negative = cytotoxic in [7], in test [8] and in [9] were 7.96% [at 4.84 µM], 8.53% [at 4.84 µM] and 1.23% [at 6.03 µM], respectively.

On to `CCCCCCCCCCCCCCCC(=O)NCCO`, for which the Potency entry in [1], in test [2], in [3], in test [4], in [5] and in test [10] was “inactive” each time. Moreover, the Potency result in test [6], in test [7], in [8] and in test [9] was “inactive” each time.

For `CC(=O)Oc1c(C)c(C)c2c(c1C)CC[C@@](C)(CCC[C@H](C)CCC[C@H](C)CCCC(C)C)O2`, the Potency result in test [1], in [2], in test [3], in test [4], in test [5] and in test [6] was “inactive” throughout. Moreover, the Potency result in test [7], in [8] and in test [9] was “inactive” throughout.

`COc1ccccc1O`: the Potency entry in test [1], in test [2], in test [3], in test [4], in [5] and in [6] was “inactive” throughout. Moreover, the Potency result in test [7], in test [8] and in test [9] was “inactive” in each case.

In the case of `CN1CCCCC1CCN1c2ccccc2Sc2ccc(S(C)=O)cc21` (stereo unspecified), the Potency result in test [1], in test [2], in test [3], in test [4], in [5] and in test [10] was “inactive” in each case. Also, the Potency result in [7], in test [8] and in test [9] was “inactive” each time.

For `Nc1nc2c(ncn2CCC(CO)CO)c(=O)[nH]1`, the Potency result in test [1], in [2], in test [3], in [4], in test [5] and in test [6] was “inactive” each time. Further, the Potency result in test [7], in test [8] and in test [9] was “inactive” throughout.

For the molecule `CC(C)(O)c1ccccc1CC[C@@H](SCC1(CC(=O)O)CC1)c1cccc(/C=C/c2ccc3ccc(Cl)cc3n2)c1`, the Potency result in test [1], in [2], in test [3], in test [4], in [5] and in test [10] was “inactive” each time. The Potency result in test [6], in test [7], in test [8] and in [9] was “inactive” throughout.

Regarding `O=C(O)CC(O)C(=O)O` (stereo unspecified), the Potency entry in test [1], in [2], in test [3], in test [4], in [5] and in test [10] was “inactive” in each case. In addition, the Potency entry in [6], in [7], in test [8] and in test [9] was “inactive” each time.

For `CN1[C@@H]2CC[C@H]1CC(OC(=O)C(O)c1ccccc1)C2` (stereo partly specified), the Potency result in test [1], in test [2], in test [3], in test [4], in test [5] and in test [6] was “inactive” throughout. Further, the Potency entry in [7], in test [8] and in test [9] was “inactive” throughout.

Consider `CN(C)CCOC(C)(c1ccccc1)c1ccccn1` (stereo unspecified), for which the Potency entry in [1], in test [2], in [3], in test [4], in test [5] and in test [10] was “inactive” in each case. Moreover, the Potency result in test [6], in test [7], in [8] and in [9] was “inactive” each time.

Regarding `C[C@]12C[C@H](O)[C@H]3[C@@H](CCC4=CC(=O)CC[C@@]43C)[C@@H]1CC[C@@H]2C(=O)CO`, the Potency entry in [1], in test [2], in test [3], in test [4], in test [5] and in [10] was “inactive” each time. Further, the Potency entry in test [6], in [7], in [8] and in [9] was “inactive” throughout.

As for `CC1(C)[C@@H]2CC[C@@]1(C)C(=O)C2`, the Potency entry in test [1], in test [2], in test [3], in test [4], in [5] and in test [10] was “inactive” throughout. Also, the Potency entry in [6], in test [7], in test [8] and in test [9] was “inactive” each time.

For the molecule `CC(C)(C)C(=O)C(Oc1ccc(Cl)cc1)n1ccnc1` (stereo unspecified), the Potency result in [1], in test [2], in test [3], in test [4], in test [5] and in test [10] was “inactive” each time. Besides, the Potency result in test [7], in test [8] and in test [9] was “inactive” in each case. Further, in test [6], the Potency is 24.4 µM (active).

In the case of `Cc1cc(CC(=O)O)n(C)c1C(=O)c1ccc(Cl)cc1`, the Potency result in [1], in [2], in [3], in test [4], in test [5] and in [10] was “inactive” each time. In addition, the Potency entry in test [6], in test [7], in test [8] and in test [9] was “inactive” in each case.

Regarding `NCCNCCNCCN`, the Potency result in test [1], in test [2], in test [3], in test [4], in test [10] and in [6] was “inactive” throughout. Also, the Potency result in test [7], in [8] and in test [9] was “inactive” each time.

As to `Cc1c(Cl)cccc1Nc1ccccc1C(=O)O`, the Potency result in [1], in test [3], in test [5], in test [6], in test [8] and in test [9] was “inactive” each time. Besides, in [2], the Potency was 18.8 µM (active).

For the molecule `CCCc1c(OCCCCc2nn[nH]n2)ccc(C(C)=O)c1O`, the Potency entry in [1], in test [2], in [3], in test [4], in [5] and in test [6] was “inactive” each time. In addition, the Potency result in test [7] and in [9] was “inactive” each time.

As for `NC1[C@H]2CN(c3nc4c(cc3F)c(=O)c(C(=O)O)cn4-c3ccc(F)cc3F)C[C@@H]12` (stereo partly specified), in test [1], the Potency is 13.3 µM (active). The Potency result in test [2], in test [4] and in test [5] was “inactive” throughout.

In the case of `CC1=C(CC(=O)O)c2cc(F)ccc2/C1=C\c1ccc(S(C)=O)cc1` (stereo unspecified), the Potency entry in [1], in [2], in test [4], in test [5], in [10] and in test [6] was “inactive” each time. Further, the Potency entry in test [7], in test [8] and in test [9] was “inactive” in each case.

With `Cc1cccc(C)c1NC(=O)CN(CC(=O)O)CC(=O)O`, the Potency entry in test [1], in test [2], in test [3], in test [4], in test [10] and in test [6] was “inactive” each time. Moreover, the Potency entry in [7], in [8] and in [9] was “inactive” in each case.

As to `CC(COc1ccccc1)NC(C)C(O)c1ccc(O)cc1` (stereo unspecified), the Potency result in test [1], in test [2], in test [3], in test [4], in test [10] and in test [6] was “inactive” throughout. Moreover, the Potency entry in test [7], in [8] and in test [9] was “inactive” in each case.

`NS(=O)(=O)c1cc2c(cc1Cl)NC(CSCc1ccccc1)=NS2(=O)=O`: the Potency result in [1], in test [2], in [3], in test [4], in test [6] and in [7] was “inactive” each time. Moreover, the Potency result in [8] and in test [9] was “inactive” in each case.

Consider `O=C1N=C(O)CN1/N=C/c1ccc(-c2ccc([N+](=O)[O-])cc2)o1`, for which the Potency result in [1], in [3], in [5], in [10], in test [6] and in test [7] was “inactive” in each case. Further, the Potency entry in test [8] and in test [9] was “inactive” throughout. Moreover, the Potency in test [2] is 5.31 µM (active).

The values are drawn from PubChem BioAssay (NCATS).
